# The list is not random: actives were taken first. Their share in the collection is about 2.8%.
# PI5P4Ka inh – inhibitors of human PI5P4K alpha | P48426 | PI5P4Kalpha enzyme, ADP-Glo luminescence, 60 min; hits give low values | max response, % | 330,000 compounds, 1.2% hits; active = max response of -50% or lower; inconclusive = between -30% and -50%; inactive = -30% or higher; note: value at the top dose of about 77 µM; % is set by controls: 0 for no effect and ±100 for the full control effect
# Target sequence (P48426 whole entry, looked up): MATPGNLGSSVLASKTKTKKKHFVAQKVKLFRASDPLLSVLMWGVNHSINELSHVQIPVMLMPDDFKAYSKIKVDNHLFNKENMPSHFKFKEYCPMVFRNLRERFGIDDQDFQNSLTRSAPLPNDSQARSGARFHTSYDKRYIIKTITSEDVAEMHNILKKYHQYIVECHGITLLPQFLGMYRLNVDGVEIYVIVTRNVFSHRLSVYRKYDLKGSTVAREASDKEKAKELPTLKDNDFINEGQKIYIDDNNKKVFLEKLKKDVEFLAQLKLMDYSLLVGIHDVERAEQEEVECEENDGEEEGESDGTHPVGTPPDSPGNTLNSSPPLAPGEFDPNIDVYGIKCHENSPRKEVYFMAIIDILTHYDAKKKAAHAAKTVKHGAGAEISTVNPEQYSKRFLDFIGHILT
#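 Luminescence from ADP-Glo served as readout of PI5P4Kalpha activity in a qHTS format. Reaction: enzyme, substrate, compound, ATP at 5 microM final, 60 min at RT.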
# Pol kappa inh – blocks human DNA polymerase kappa activity; 400,000 compounds, 0.53% hits; Q9UBT6; Potency, µM (top dose mostly 107 µM), for the others: at the top dose activity, negative = inhibition, actives largely listed as inhibitors; purified Pol kappa, fluorescent DNA synthesis assay, 10 min; note: potency is the fitted concentration of half-maximal effect; % is set by controls: 0 for no effect and ±100 for the full control effect
#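 Pol kappa 10 nM + cpd, 15 min RT; start w/ substrate 50 nM final; fluorescence kinetic read, 0 and 10 min. Neg ctrl: buffer, no enzyme.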
# Pol beta inh – DNA polymerase beta (human) inhibition | P06746 | AID 485314 | Pol beta primer extension/strand displacement, fluorescence kinetic | Potency, µM (titrated, usually from 114 µM), for inactives: at the top dose activity change, negative = inhibition, hits mostly inhibitors | 340,000 compounds, 1.3% hits; note: potency is the fitted concentration of half-maximal effect; % is set by controls: 0 for no effect and ±100 for the full control effect
#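 Values derive from four-parameter Hill fits of normalized kinetic data: reads at 0 and 10 min following addition of 50 nM substrate to 10 nM Pol beta preincubated 15 min with compound.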
# Pol eta inh – DNA polymerase eta (human) inhibition | Q9Y253 | recombinant Pol eta, fluorescent DNA replication assay | Potency, µM (series often up to 114 µM), inactives show top-dose activity change, negative = inhibition, most hits filed as inhibitors | 390,000 compounds, 1.2% hits; note: potency is the fitted concentration of half-maximal effect; % is set by controls: 0 for no effect and ±100 for the full control effect
#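 Fluorescent replication assay: 50 nM final substrate added after a 15 min room-temperature compound preincubation with 10 nM enzyme. Signal taken at 0 min and again at 10 min.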
# Pol iota inh – inhibitors of human DNA polymerase iota; Q9UNA4; Pol iota fluorescent replication assay, 10 min; Potency, µM (titrated, usually from 115 µM), without a hit: at the top dose activity, negative = inhibition, actives largely listed as inhibitors; 390,000 compounds, 1% hits; note: potency is the fitted concentration of half-maximal effect
#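 Fluorescent replication assay read twice, at 0 min and 10 min after adding 50 nM (final) substrate. Enzyme (10 nM) and compounds were first incubated 15 min at room temperature; enzyme-free buffer wells were negative controls.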
# PI4K2A inh – inhibitors of human PI4K2A; purified PI4K2A, ADP-Glo luminescence, 1 h; hits give low values; activity change, negative = inhibition, % at 76.9 µM; 420,000 compounds, 0.13% hits; AID 1346378; in the data active = activity change below about -50%; inconclusive = mostly about -30% to -49%;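 note: -100% = wells without enzyme as full effect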
#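 ADP-Glo luminescence measured ADP generated by PI4K2A enzyme (4 ug/mL before mixing) with 1.2 mM PI substrate (pre-mix) and 300 microM ATP (pre-mix). Tris pH7.5 buffer with MgCl2, Triton X-100; 1 h reaction at ambient temperature.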
# ADP-Glo counter – interferes with ADP-Glo detection without enzyme present. shares compounds with PI5P4Ka inh. ADP-Glo detection counter-screen, luciferase luminescence, no enzyme. Potency, µM (titrated, usually from 76.9 µM), for the others: top-dose activity change, negative = inhibition, usual class: inhibitors. 1,100 tested, under 10 active. AID 743285
# Active calls of the source: *; ? = inconclusive; nt = not tested or not shown; [ ] = remark or other dose. Unless noted, calls come from the whole dose curve; as a rule, active = well fitted curve in the direction sought with a large enough effect; inconclusive = small, poorly fitted or top-dose-only effect, or another doubt; inactive = no such curve, though single readings can be large; an effect the other way counts as inactive or inconclusive.
SMILES,PI5P4Ka inh,Pol kappa inh,Pol beta inh,Pol eta inh,Pol iota inh,PI4K2A inh,ADP-Glo counter
O=C(CCC(=O)N1CCN(c2ccccn2)CC1)c1ccc(Cl)s1,-55*,0%,nt,14µM*,?,0,-3%
CN1OC[C@@H]2CN3C(=O)N(c4cccc5ccccc45)c4ccccc4[C@@H]3C[C@@H]21,-53*,nt,nt,nt,nt,-4,1%
CCCCN1CCN(C(=O)C2CCCN(C(=O)c3ccc4c(c3)NC(=O)CS4)C2)CC1 (stereo not drawn),nt,nt,nt,nt,nt,2,nt
CC(C)N(CCC(=O)c1ccc2ccccc2c1)Cc1ccccc1,-89*,4%[60.1 µM],?,-8%,?,30,-9%
O=C(CSc1nnc(-c2ccco2)n1-c1ccc(Cl)cc1)Nc1ccc(S(=O)(=O)Nc2nccs2)cc1,nt,nt,nt,nt,nt,-6,nt
COc1ccc(CCNC(=O)c2c(C)nn(-c3ccc(F)cc3)c2-n2cccc2)cc1OC,nt,-2%,-3%,-24%,19%,0,nt
COc1ccc2nc(SCC(=O)N3CCN(c4ccc(F)cc4)CC3)c(C#N)cc2c1,-50*,-8%,?,-9%,?,-12,6%
CC(C)C(=O)OCCCN1CCC2(CCC(c3ccccc3)CC2)C1=O (stereo not drawn),nt,nt,nt,nt,nt,0,nt
CCN(CC)C(=O)c1cc(Cl)ccn1,?,0%,32%,-18%,10%,-1,-2%
Cc1nc2ccccc2nc1OCC(=O)NCc1ccc2c(c1)OCO2,-62*,?,26%,6%,?,-20,-14%
Cc1sc2ccccc2[n+]1Cc1ccccc1,nt,10%,nt,nt,14%,nt,nt
COc1ccc(N2Cc3cccc(C(=O)N4CCOCC4)c3C2=O)cc1,-4,4%,3%,-8%,17%,3,nt
Cc1ccc(C(=O)C(=O)O)cc1C,nt,nt,nt,nt,nt,-2,nt
Cc1sc2ncn(CC(=O)N3CCC(C(N)=O)CC3)c(=O)c2c1S(=O)(=O)N1CC(C)CC(C)C1 (stereo not drawn),-90*,?,25%,-98%,?,4,-10%
CCOC(=O)c1cnc2cc(C)ccn2c1=O,-20,-16%,9%,-18%,?,1,-3%
Nc1cc(-c2ccncc2)c[nH]c1=O,-56*,0%,-6%,?,10µM*,-55*,4%
CS(=O)(=O)N1CCC[C@@]2(CCN(Cc3ccccc3)C2)C1,nt,1%[60.1 µM],nt,nt,nt,nt,nt
Cn1nnnc1Sc1ncnc2scc(-c3ccccc3C(F)(F)F)c12,nt,6%,nt,-4%,-9%,-12,2%
CC(C)(C)n1nnnc1SCC(=O)Nc1nn(-c2ccccc2)nc1C(N)=O,-58*,-10%,?,-19%,120%,0,-2%
CSc1ncccc1C(=O)Nc1ccc(OC(F)(F)F)cc1,-58*,-14%,-3%,-2%,42%,-2,2%
O=C(Nc1nccs1)C1CC=CC2CCN(Cc3ccc(Cl)c(Cl)c3)C(=O)C21 (stereo not drawn),nt,-10%,nt,nt,-3%,nt,nt
Oc1cccc(-c2c3nc(c(-c4cccc(O)c4)c4ccc([nH]4)c(-c4cccc(O)c4)c4nc(c(-c5cccc(O)c5)c5ccc2[nH]5)CC4)C=C3)c1,nt,nt,nt,nt,nt,-23,nt
